# According to PubChem BioAssay (NCATS):
# Records with an inconclusive call do not appear. Calls of active or inactive are those of the source. The call rests on the fitted dose curve; in most records, active means well fitted cell-killing curve with a large enough effect; inconclusive means small, poorly fitted or top-dose-only effect; inactive means flat fitted curve, though single readings scatter.
# Assay: Cell Viability - LYMP2-021 (AID 974);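 further: compound exposure lasts 24 hours at 37 °C; nearly all actives have a fitted effect of over 55% in size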
# Conditions: LYMP2-021 lymphoblastoid cells viability; series mostly up to 92.2 µM; activity change, negative = cytotoxicity: at the top concentration
# Source text: NIH Chemical Genomics Center [NCGC]
# NIH Molecular Libraries Screening Centers Network [MLSCN]
# National Institutes of Environmental Health Sciences [NIEHS]
# National Toxicology Program [NTP]
# We have developed a 1536-well cell-based assay for quantitative high throughput screening (qHTS) against a number of cell lines to determine in vitro cytotoxicity of small molecules. This particular assay uses a human lymphoblastoid cell line (LYMP2-021) purchased from Coriell Institute for Medical Research.
# NCGC Assay Protocol Summary:
# The CellTiter-Glo luminescent cell viability assay (Promega) is a homogeneous method to measure the number of viable cells in culture. The end point readout of this assay is based on quantitation of intracellular ATP, an indicator of metabolic activity, using the luciferase reaction. Luciferase catalyzes the oxidation of beetle Luciferin to oxyluciferin and light in the presence of ATP. The luminescent signal is proportional to amount of ATP present.
# Using the CellTiter-Glo luminescent cell viability assay, the amount of cellular ATP was measured in the lymphoblastoid cell line with complete culture medium following compound treatment for 24 hours. The assay was performed in opaque white Kalypsys 1536-well plates. In the screen, tetraoctylammonium bromide was used as positive control. Library compounds were measured for their ability to cause acute toxicity in the cell line, as reflected by a decrease in intracellular ATP levels, in a concentration-dependent manner. […] AC50 values were determined from concentration-response data modeled with the standard Hill equation.
# qHTS protocol for CellTiter Glo lymphoblastoid cellular assay
# [Step] [Parameter] [Value] [Description]
# 1. Reagent; 5 uL; 2500 lymphoblastoid cells/well
# 2. Time; 5 hr; 37 C incubation
# 4. Controls; 23 nL; Tetraoctylammonium bromide 6.4pM to 92 uM
# 5. Time; 24 hr; 37 C incubation
# 6. Reagent; 5 uL; CellTiter Glo reagent
# 7. Time; 30 min; Room Temperature
# 8. Detection; Luminescence; Viewlux plate reader
# Keywords: cell viability, cytotoxicity, lymphoblastoid cell line, luminescence, NTPHTS, NTPHTS_NCGC, NIEHS, DSSTox, MLSMR, MLSCN, NIH Roadmap, qHTS, NCGC
# On the % scale 0 is the no-effect control and ±100 the full control effect; potency means the concentration at half of the fitted maximal effect.
Structure (SMILES),"activity change, negative = cytotoxicity",Potency
Cc1ccc2ccccc2c1[N+](=O)[O-],-2.99% (inactive),–
Cc1ccco1,-0.949% (inactive),–
O=[N+]([O-])c1ccc2nc[nH]c2c1,-0.143% (inactive),–
Cc1ccccc1C#N,0.141% (inactive),–
CC1(N)CCC(C(C)(C)N)CC1 (stereo not given),-0.496% (inactive),–
CC(=O)c1cccc([N+](=O)[O-])c1,-4.85% (inactive),–
CCCCCNCCCCC,-8.22% (inactive),–
Cc1ccccc1C(=O)O,-2.34% (inactive),–
CSc1ccc(C=O)cc1,-0.555% (inactive),–
CNc1ccccc1,0.19% (inactive),–
Clc1ccc(Cl)c(Cl)c1Cl,1.96% (inactive),–
O=C(O)c1cccc(Cl)c1Cl,2.6% (inactive),–
CCOCCO,-0.299% (inactive),–
CC(C)=C1CCC(C)CC1=O (stereo not given),3.93% (inactive),–
COC(=O)CCC(=O)OC,-0.955% (inactive),–
Cc1ccc(CO)cc1,-3.73% (inactive),–
O=C1CCC(=O)O1,-2.38% (inactive),–
Nc1ccccc1S(=O)(=O)O,-1.23% (inactive),–
CC1=C(/C=C/C(C)=C/C=C/C(C)=C\C=O)C(C)(C)CCC1,–,50.1 µM (active)
COCCOC(=O)c1ccccc1C(=O)OCCOC,-3.5% (inactive),–

Structure (SMILES),"activity change, negative = cytotoxicity",Potency
COC(=O)CS,-3.84% (inactive),–
O=C(O)c1ccccc1Cl,-3% (inactive),–
O=C1C=CCCC1,-4.49% (inactive),–
C=C(C)C(=O)OCCCCCC,2.93% (inactive),–
Cc1cc(C)c(N)cc1C,-5.29% (inactive),–
CCCCCCCCC,-0.837% (inactive),–
N#Cc1ccccc1,-1.62% (inactive),–
CC(C)(c1cc(Br)c(OCC(Br)CBr)c(Br)c1)c1cc(Br)c(OCC(Br)CBr)c(Br)c1 (stereo not given),-13.1% (inactive),–
Cc1cscn1,-2.07% (inactive),–
Fc1ccccc1,1.41% (inactive),–
CCN(Cc1ccccc1)c1ccccc1,-4.9% (inactive),–
Cc1ccccc1C(N)=O,-1.22% (inactive),–
O=Cc1cccc(Br)c1,-4.12% (inactive),–
O=C(Cl)c1cccc([N+](=O)[O-])c1,1.1% (inactive),–
CCC(C)(C)OC,-3.92% (inactive),–
C1CCC2OC2C1 (stereo not given),-3.07% (inactive),–
CC(=O)c1nccs1,0.551% (inactive),–
CCCCC(CC)COC(=O)CCCCC(=O)OCC(CC)CCCC (stereo not given),-5.84% (inactive),–
Cc1ccc(N(C)C)cc1,-3.78% (inactive),–
O=C(O)c1ccc(C(=O)O)cc1,-1.53% (inactive),–
